High-throughput results as filed in PubChem.
In the library only some 12% were active in any assay of this set; here they are far more common.
Cycloheximide cs – counter-screen hit for Shiga toxin inhibitors, cycloheximide | 300,000 compounds, 12% hits | cell reporter, cycloheximide protein synthesis inhibition counterscreen | AID 2314 | max response, %; in the data active means max response mostly above about 13%, no sharp cut-off; inactive means mostly below about 14%; further: read at 38.3 µM for the half of the compounds with a filed dose
Lassa entry inh – Lassa virus entry inhibition | Lassa virus pseudotype entry inhibition, cell reporter | Potency, µM (titrated, usually from 37.9 µM), usual class: inhibitors | 300,000 compounds, 1.2% hits; calls by dose curve; tested in HEK293 cells; further: nearly all actives have a fitted effect of over 50% in size
MARV entry inh – Marburg virus entry inhibition; Marburg virus pseudotyped entry inhibition, cell reporter; Potency, µM (doses to about 37.8 µM), usual class: inhibitors; 300,000 compounds, 1.8% hits; calls by dose curve; tested in HEK293 cells
Shiga toxin inh – inhibitors of Shiga toxin in Vero cells. Vero cells, Shiga toxin protein synthesis inhibition reporter. inhibition, % at 38.7 µM. 290,000 compounds, 9.2% hits; in the data active means inhibition mostly above about 28%, no sharp cut-off; inactive means mostly below about 43%
Each line names hits and unclear results; the compound was inactive in the other large screens.

CC(=O)Nc1cccc(-c2csc(NCc3ccco3)n2)c1	Shiga toxin inh 51.0
COc1ccc(-n2nc3c(c2NC(=O)CCCCl)CSC3)cc1	Cycloheximide cs 16 (no result: Lassa entry inh, MARV entry inh)
CCCN(C(=O)c1ccco1)c1nnc(-c2cccc(C)c2)s1	Cycloheximide cs 61, Shiga toxin inh 72 (no result: Lassa entry inh, MARV entry inh)
O=C(Cc1cccs1)N/N=C/C(Br)=C/c1ccccc1	Cycloheximide cs 51, Shiga toxin inh 77
CCCn1c(=O)[nH]c(=O)c2c1nc(-c1ccc(OC)c(Br)c1)n2CCOC	Lassa entry inh 7.9µM
CCOc1ccc(CCNC(=O)CN2C(=O)COc3ccc(S(=O)(=O)N(CC)CC)cc32)cc1	MARV entry inh inconclusive (no result: Cycloheximide cs, Shiga toxin inh)
Cc1ccc2oc(-c3ccco3)nc2c1	Cycloheximide cs 42, Shiga toxin inh 101
O=C1[C@H]2[C@H]3[C@H](O)[C@H](O)C/C(=N\OCc4ccccc4)[C@@H]3CC[C@H]2C(=O)N1Cc1ccc2c(c1)OCO2	none (no result: Cycloheximide cs, Lassa entry inh, Shiga toxin inh)
Cc1coc(C)c1C(=O)Nc1ccc2ccccc2c1	Cycloheximide cs 64, Shiga toxin inh 90 (no result: Lassa entry inh, MARV entry inh)
COc1cc2c(cc1OC)CN(C(=O)c1cccc(S(=O)(=O)N(C)C)c1)CC2	none (no result: Lassa entry inh, MARV entry inh)
Cc1cc(C(=O)C[N+]2(C)CCOCC2)c(C)n1-c1ccc(Br)cc1	MARV entry inh inconclusive
CCCNC(=O)COc1ccccc1[N+](=O)[O-]	none
O=C(CSCc1ccc(F)cc1)NCc1cccs1	none
Nc1nc(SCc2ccccc2)c2ncn(CCO)c2n1	none (no result: Cycloheximide cs, Shiga toxin inh)
CCOC(=O)c1ccc(N2CCCCC2)c(NS(=O)(=O)c2ccc(C)cc2)c1	Lassa entry inh inconclusive, MARV entry inh 7.9µM
CCCCOC(=O)CSc1nc(N)c(C#N)c(-c2ccc(OCC)cc2)c1C#N	none
Cc1csc(NC(=O)CSc2nnc(C)s2)n1	Lassa entry inh inconclusive
C=C(C(=O)c1ccccc1)C(C)C(=C)C(=O)c1ccccc1	Cycloheximide cs 37.9, Lassa entry inh 17.8µM, MARV entry inh 7.94µM
COc1cccc(NC(=O)COc2ccccc2)c1	Cycloheximide cs 27.9 (no result: Lassa entry inh, MARV entry inh, Shiga toxin inh)
O=C(NCCc1ccc(F)cc1)Nc1ccc([N+](=O)[O-])cc1	Cycloheximide cs 21, MARV entry inh inconclusive
COc1cccc(OCc2cc(C(=O)NCc3ccccn3)no2)c1	Cycloheximide cs 62, MARV entry inh inconclusive, Shiga toxin inh 70
Cc1c(C#N)c(O)n(CCO)c(=O)c1N=Nc1ccc(S(N)(=O)=O)cc1	none
CCCC(=O)Nc1ccc(Cl)c(NC(=O)c2cccnc2Cl)c1	none
CCOC(=O)CCn1nc(-c2ccccc2)cc1N	Cycloheximide cs 35, Shiga toxin inh 39
Cc1ccc2nc(N(CCCN(C)C)C(=O)c3ccco3)sc2c1	none (no result: MARV entry inh)
CN(C)C=NC1=NN(c2cccc(C(F)(F)F)c2)CC1	Cycloheximide cs 43, Shiga toxin inh 43
COc1ccc(C(=O)Nc2cc(C)nn2-c2ccc(F)cc2)cc1	none
CCN(CC)c1ccc(/C=N/NC(=O)C(O)c2ccccc2)cc1 (stereo unspecified)	none
CC(C)CCN1CC(C(=O)NCCC2=CCCCC2)CC1=O (stereo unspecified)	Cycloheximide cs 21, Shiga toxin inh 66
Cc1ccc(Cn2ncc3c(NN)ncnc32)cc1	Lassa entry inh inconclusive
COc1ccc2[nH]cc(C(=O)CN3CCC(C)CC3)c2c1	Cycloheximide cs 35, MARV entry inh inconclusive, Shiga toxin inh 76
CCCCc1nc2cc(C(=O)N3CCC(OC)CC3)ccc2o1	Cycloheximide cs 27.1, Shiga toxin inh 44.4 (no result: Lassa entry inh, MARV entry inh)
CC(=O)Nc1ccc(C2C(=O)c3ccccc3C2=O)cc1	Cycloheximide cs 23.7, Shiga toxin inh 68.1
C=CCn1c(=O)c2ccccc2n2c(SCC(=O)NC)nnc12	none (no result: Lassa entry inh, MARV entry inh)
COc1ccc(-n2c(=O)/c(=C\c3cccs3)s/c2=C(/C#N)C(=O)N2CCN(C)CC2)cc1	none
CC1CCCN(C(=S)Nc2ccc(F)cc2)C1 (stereo unspecified)	none
CCn1c(SCc2nc3ccccc3s2)nnc1-c1ccccc1	Cycloheximide cs 28, Shiga toxin inh 61
Cc1cc(C(=O)Cn2nc(C(=O)O)c3ccccc3c2=O)c(C)n1CC(F)(F)F	Cycloheximide cs 36, MARV entry inh inconclusive, Shiga toxin inh 189
COc1ccc(SCC(Cc2ccccc2)N2CCN(C)CCC2=O)cc1 (stereo unspecified)	none (no result: Lassa entry inh, MARV entry inh)
O=C(/C=C\c1ccco1)Nc1nc(-c2ccccc2)cs1	Cycloheximide cs 71, Lassa entry inh inconclusive, MARV entry inh inconclusive, Shiga toxin inh 78
Cc1ccsc1C(=O)NN=C1CCCCCC1	Cycloheximide cs 51.4, Shiga toxin inh 95.7 (no result: Lassa entry inh, MARV entry inh)
Nc1ccccc1-c1nc2ccccc2c(=O)o1	Cycloheximide cs 17.5, Shiga toxin inh 29.1
O=C(CSc1nc2cc(Cl)ccc2o1)NCCc1ccccc1	none
c1ccc(-c2ccc(-c3nc(-c4ccccn4)no3)cc2)cc1	Lassa entry inh inconclusive, MARV entry inh inconclusive
C/C(=N\Nc1ccc(Cl)c(C(=O)O)c1)c1ccccn1	Cycloheximide cs 94, Shiga toxin inh 138 (no result: Lassa entry inh, MARV entry inh)
COc1cc(/C=N/Nc2ccccc2)ccc1O	MARV entry inh inconclusive
C/C(=N\Nc1ccc(Cl)c(C(=O)O)c1)c1cc2ccccc2o1	Cycloheximide cs 80, MARV entry inh inconclusive, Shiga toxin inh active
Cc1ccc(CS(=O)(=O)c2ncc(Cl)c(C(=O)Nc3nnc(C(C)C)s3)n2)cc1	Cycloheximide cs 52, Lassa entry inh inconclusive, MARV entry inh inconclusive, Shiga toxin inh 75
COc1cccc(CN2CCNC(=O)C2CC(=O)NCCc2ccccn2)c1 (stereo unspecified)	none
O=C(O)c1cc(N/N=C/C(Cl)=C/c2ccccc2)ccc1Cl	Cycloheximide cs 68, Lassa entry inh inconclusive, MARV entry inh inconclusive, Shiga toxin inh 183
CCC(C)n1c(=N)c(C(=O)NCc2ccccc2)cc2c(=O)n3cc(C)ccc3nc21 (stereo unspecified)	none (no result: Cycloheximide cs, Shiga toxin inh)
S=C(NCCC1=CCCCC1)Nc1ccc(Cl)cc1	Cycloheximide cs 44, MARV entry inh inconclusive, Shiga toxin inh 63
Cc1ccc(C2CCN(C(=O)Nc3ccc(C)c(C)c3)C2)cc1 (stereo unspecified)	none (no result: Cycloheximide cs, MARV entry inh, Shiga toxin inh)
CC(=O)COC(=O)c1ccc2noc(-c3ccccc3)c2c1	Cycloheximide cs 14, MARV entry inh inconclusive, Shiga toxin inh 59
COc1ccc(SCC(Cc2ccccc2)N2CCN(CC(C)C)CCC2=O)cc1 (stereo unspecified)	Cycloheximide cs 30, Shiga toxin inh 53 (no result: Lassa entry inh, MARV entry inh)
Nc1ccccc1C(=O)Nc1ccc(Cl)cc1Cl	Cycloheximide cs 33.5, Shiga toxin inh 126.9
COc1ccc2oc(C(=O)OC(C)C(=O)N3CCC(C)CC3)c(C)c2c1 (stereo unspecified)	Lassa entry inh inconclusive (no result: Cycloheximide cs, Shiga toxin inh)
COc1cccc2c1C(=O)c1c(O)c3c(c(O)c1C2=O)C[C@@](O)(C(=O)CO)C[C@@H]3OC1CC(N)C(O)C(C)O1 (stereo partly specified)	Lassa entry inh inconclusive, MARV entry inh 0.501µM (no result: Cycloheximide cs, Shiga toxin inh)
Cc1cc(C(=O)CSc2nnc(-c3cccnc3)n2-c2ccccc2)c(C)n1CC1CCCO1 (stereo unspecified)	Cycloheximide cs 23.0
O=C(Nc1ccc(Br)cc1)N1CCCCCC1	Cycloheximide cs 55, Shiga toxin inh 98 (no result: Lassa entry inh, MARV entry inh)
CCOC(=O)CSc1ccc(-c2nc3ccccc3[nH]2)cn1	none
CCOC(=O)N1CCN(C(=O)C2CCN(C(=O)c3ccc(C(C)(C)C)cc3)CC2)CC1	Lassa entry inh inconclusive
O=C1[C@H]2[C@H]3[C@H](O)[C@H](O)C/C(=N/OCc4ccccc4)[C@H]3CC[C@@H]2C(=O)N1C1CCCCC1	none (no result: Cycloheximide cs, Lassa entry inh, Shiga toxin inh)
